Measurements from the supplement of paper PMC12636033.
± gives the standard deviation of the averaged measurements. In all, about 33,000 sequences were measured (“E-score (rank enrichment, -0.5 to 0.5)”: median about -0.0075, highest 2% from about 0.23 on). The entries come from a sample that favours the highest values as a whole.

The sequences below were run on WT Max(13-93) synthetic (M65Nle) (assay: PBM 8-mer E-score (E-score (rank enrichment, -0.5 to 0.5)); higher = stronger preferential binding).
Procedure: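 Protein binding microarray (universal PBM chip covering all 10-mers in fixed probe flanks) with chemically synthesized human Max(13-93) bHLH-LZ analogs (not full-length Max) bearing noncanonical residues (hArg, Tha, Aib, Nle at 65) and aromatic Cys staples. Read-out per 8-mer (and its reverse complement): E-score (rank-based enrichment, -0.5 to 0.5) and Z-score of median probe intensity.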

| Sequence | PBM 8-mer E-score |
| --- | --- |
| CACGAGGG | 0.1535 ± 0.0012 |
| CCCCTCCC | 0.239 ± 0.16 |
| ACGTGACG | 0.321 ± 0.039 |
| ATATAAAC | 0.249 ± 0.1 |
| CGTATACA | 0.105 ± 0.07 |
| AACCATTG | 0.0448 ± 0.0034 |
| CATATTAG | 0.15 ± 0.046 |
| AGACATCT | 0.0328 ± 0.02 |
| CGTTTTCA | 0.106 ± 0.036 |
| ATCGGTTG | -0.0382 ± 0.099 |
| AGCCTGGA | -0.148 ± 0.017 |
| CCTGGCCG | -0.194 ± 0.086 |
| AGTCACAT | 0.251 ± 0.0014 |
| CCCTCCCA | 0.262 ± 0.0086 |
| AAATTACG | 0.0856 ± 0.02 |
| GGTTATTA | 0.126 ± 0.0068 |
| CCTACAAC | 0.126 ± 0.041 |
| ATTCAACA | 0.131 ± 0.1 |
| TATATTAA | 0.213 ± 0.011 |
| AAAATCCA | 0.26 ± 0.06 |
| CGCTCGCC | -0.158 ± 0.02 |
| CTGCTATC | -0.116 ± 0.021 |

| Sequence | PBM 8-mer E-score |
| --- | --- |
| AATAATGT | 0.173 ± 0.097 |
| AATATATG | 0.251 ± 0.011 |
| ACGCGTGC | 0.244 ± 0.02 |
| GGAATAAA | 0.0114 ± 0.13 |
| CGACACCG | -0.265 ± 0.12 |
| ATCAATTC | 0.0046 ± 0.15 |
| TCGCATCA | 0.046 ± 0.015 |
| ACACGCGA | 0.157 ± 0.042 |
| GTTTTGTA | 0.248 ± 0.031 |
| AACCTCGG | -0.285 ± 0.089 |
| AGTACACA | 0.163 ± 0.09 |
| ATGTAATG | 0.16 ± 0.079 |
| ACTTGGCT | -0.128 ± 0.062 |
| AATCCGAT | -0.0748 ± 0.11 |
| CAGAGAAC | -0.0299 ± 0.06 |
| AGTCTGGG | -0.106 ± 0.13 |
| AAGTGTTG | 0.2 ± 0.0011 |
| ACATATGC | 0.0404 ± 0.029 |
| AGATGCGG | -0.0543 ± 0.14 |
| ATAGACAA | 0.1094 ± 0.00018 |
| AGCGTGCG | 0.0436 ± 0.017 |
| TTCATAAA | 0.0506 ± 0.062 |

| Sequence | PBM 8-mer E-score |
| --- | --- |
| ATAAAAAA | 0.19 ± 0.044 |
| GCATAACA | 0.27 ± 0.04 |
| CACATATG | 0.185 ± 0.029 |
| AGTGTTTA | 0.0808 ± 0.099 |
| ATCACACA | 0.266 ± 0.071 |
| CCAAACAG | -0.0488 ± 0.037 |
| ATCCTTTC | 0.0595 ± 0.17 |
| AGATAACG | 0.256 ± 0.041 |
| AATGATAA | 0.146 ± 0.062 |
| TATAACCA | 0.17 ± 0.0076 |
| CCTGTCGA | 0.00438 ± 0.055 |
| CAACAGGC | -0.126 ± 0.031 |
| CGATAAAA | 0.0372 ± 0.13 |
| CCGGCGTA | -0.17 ± 0.049 |
| GTTTAAAA | 0.0508 ± 0.026 |
| ATCGACAA | -0.0231 ± 0.046 |
| CCCTACGG | -0.21 ± 0.015 |
| AACATGTG | 0.412 ± 0.017 |
| ACGTGAGA | 0.208 ± 0.0048 |
| ACTACCAT | 0.0905 ± 0.098 |
| GACATGGA | -0.0676 ± 0.069 |
| ACCACATG | 0.404 ± 0.012 |

| Sequence | PBM 8-mer E-score |
| --- | --- |
| TCTGAAGA | -0.204 ± 0.095 |
| TGCCGCAA | 0.106 ± 0.083 |
| ATCACACG | 0.199 ± 0.029 |
| TATAATCA | 0.257 ± 0.014 |
| AATCTGTC | 0.0805 ± 0.0072 |
| ATAGACGG | 0.103 ± 0.018 |
| ATCTTGGA | -0.118 ± 0.068 |
| GTGATAAA | 0.143 ± 0.05 |
| CAGGACGG | -0.162 ± 0.092 |
| AAATAACA | 0.198 ± 0.039 |
| AAAGGCAA | 0.225 ± 0.019 |
| ACCTTTTA | 0.027 ± 0.18 |
| ATAATTTA | 0.228 ± 0.014 |
| GAGGAAAA | 0.113 ± 0.23 |
| GTGGAGTA | -0.0124 ± 0.029 |
| AGGTAAGA | -0.0352 ± 0.073 |
| AATAATAA | 0.242 ± 0.013 |
| ATCTTTTG | 0.00161 ± 0.044 |
| CAATCCAG | 0.0833 ± 0.0029 |
| CTGAGGAA | -0.111 ± 0.035 |
